Results on 22 compounds are retold here after PubChem BioAssay (NCI).

The nature of experiment [1]: NCI Yeast Anticancer Drug Screen. Data for the rad50 strain (AID 155).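 Further: 0% = growth of vehicle-only cultures of the same strain.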 The settings on record: S. cerevisiae rad50 strain growth inhibition; at 50.0 µM; stronger effect = higher value. In short, it runs like this: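 A DNA repair-deficient yeast mutant serves as the test organism; compound-induced growth inhibition is calculated against vehicle-treated cells.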
Experiment [2] can be described thus: NCI Yeast Anticancer Drug Screen. Data for the mec2-1 strain (AID 157). The settings on record: S. cerevisiae mec2-1 strain, at 50.0 µM, stronger effect = higher value. In short, it runs like this: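 mec2-1 yeast strain, carrying an alteration in DNA damage repair or cell cycle control, was exposed to compounds; growth inhibition was measured relative to vehicle-treated controls.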

A short description of experiment [3]: NCI Yeast Anticancer Drug Screen. Data for the sgs1 mgt1 strain (AID 161).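 Further: 0% = growth of cultures given vehicle only.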 The settings on record: S. cerevisiae sgs1 mgt1 strain, at 50.0 µM, stronger effect = higher value. In short, it runs like this:
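Yeast cells carrying a defined DNA-repair defect were exposed to test compounds. Growth inhibition was measured relative to vehicle-treated controls.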

Experiment [4] can be described thus: NCI Yeast Anticancer Drug Screen. Data for the cln2 rad14 strain (AID 165).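 Further: 0% = growth equal to vehicle treated cultures.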 The settings on record: S. cerevisiae cln2 rad14 strain, at 50.0 µM, stronger effect = higher value. In short, it runs like this:
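Yeast carrying cln2 and rad14 alterations (cell cycle control and DNA damage repair) were exposed to compounds. Growth inhibition was measured against vehicle-treated controls.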

Experiment [5] is described as follows: NCI Yeast Anticancer Drug Screen. Data for the bub3 strain (AID 167). The settings on record: S. cerevisiae bub3 mutant strain, at 50.0 µM, stronger effect = higher value. In short, it runs like this:
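Inhibition values come from growth of compound-treated mutant yeast normalised to vehicle-treated controls.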

A short description of experiment [6]: NCI Yeast Anticancer Drug Screen. Data for the mlh1 rad18 strain (AID 175). The settings on record: S. cerevisiae mlh1 rad18 strain growth inhibition; at 50.0 µM; stronger effect = higher value. In short, it runs like this: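 Growth inhibition of the yeast strain was measured after compound exposure and expressed relative to vehicle-treated controls. The strain carries defined defects in DNA damage repair.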

The structures appear in SMILES notation. Several values for one entry are separate records, joined by “and”; a condition that tells them apart may be missing. Equal entries are not always repeated. Compounds without any hit were thinned out: in the full panel of roughly 79,000, 15% have a hit. Where a structure was tested more than once in an assay, its records may differ in their call. Activity calls are given as the source filed them. No stated cut-off is given here; in the data, active means growth inhibition above about 70%; inactive means the rest.

As for `Cc1cc(Cl)ccc1OCCCC(=O)O`, the growth inhibition is 28.4% (inactive) in experiment [1]; 16.2% (inactive) in experiment [2]; 41.5% (inactive) in experiment [3]; 21% (inactive) in experiment [4]; 47.1% (inactive) in experiment [5]; 15.4% (inactive) in experiment [6].

`CN1CCN(c2nc(N)c(Br)c(Cl)n2)CC1`: the growth inhibition was -2.85% (inactive) in experiment [1]; 3.65% (inactive) in experiment [2]; -14.8% (inactive) in experiment [3]; -1.85% (inactive) in experiment [4]; 2.95% (inactive) in experiment [5]; -10.2% (inactive) in experiment [6].

Regarding `O=P1(CCBr)NCCCO1` (configuration not stated), the growth inhibition in experiment [1] was -5.25% (inactive); in experiment [2], 14.6% (inactive); in experiment [3], -3.6% (inactive); in experiment [4], -59.4% (inactive); in experiment [5], -10.4% (inactive); in experiment [6], 7.5% (inactive).

Regarding `Cc1nnc2n1-c1ccccc1C(=S)N1CSCC21` (configuration not stated), the growth inhibition is -22% (inactive) in experiment [1]; -0.25% (inactive) in experiment [2]; -24.7% (inactive) in experiment [3]; 8.15% (inactive) in experiment [4]; -6.7% (inactive) in experiment [5]; -0.45% (inactive) in experiment [6].

Turning to `CC(C)(NC1=NCCO1)c1ccccc1`, the growth inhibition in experiment [1] is -4.95% (inactive); in experiment [2], -16.9% (inactive); in experiment [3] it was -7.65% (inactive); in experiment [4] it was 5.5% (inactive); in experiment [5], -13.7% (inactive); in experiment [6], 62% (inactive).

For the compound `O=P1(N(CCCl)CCCl)OC(c2ccccc2)=CCN1c1ccccc1` (configuration not stated), the growth inhibition in experiment [1] is 0.6% (inactive); in experiment [2] it was 20.1% (inactive); in experiment [3], 57.2% (inactive); in experiment [4] it was 32.4% (inactive); in experiment [5], 50% (inactive); in experiment [6], 34.6% (inactive).

In the case of `N#CC(C#N)=Cc1ccco1`, the growth inhibition in experiment [1] is -7.95% (inactive); in experiment [2] it was 6.15% (inactive); in experiment [3], 24.7% (inactive); in experiment [4], -42.4% (inactive); in experiment [5], -3.85% (inactive); in experiment [6] it was 5.5% (inactive).

Regarding `O=NNc1ccc(Cl)cn1`, the growth inhibition in experiment [1] was -11.5% (inactive); in experiment [2] it was 3.75% (inactive); in experiment [3], 3.1% (inactive); in experiment [4], -1.45% (inactive); in experiment [5], -18.3% (inactive); in experiment [6] it was 3.3% (inactive).

Regarding `O=[N+]([O-])c1ccc2c(c1)Oc1cccnc1[Se]2`, the growth inhibition in experiment [1] is 16.1% (inactive); in experiment [2], 8.6% (inactive); in experiment [3] it was 20.9% (inactive); in experiment [4], 8.25% (inactive); in experiment [5], -11.5% (inactive); in experiment [6], 38.8% (inactive).

For `O=[N+]([O-])c1ccc(Cl)c([N+](=O)[O-])c1`, the growth inhibition in experiment [1] is 99.2% (active); in experiment [2], 98.5% (active); in experiment [3] it was 99.2% (active); in experiment [4], 96.3% (active); in experiment [5], 98.7% (active); in experiment [6], 99.2% (active).

Take `CC[C@@]1(O)C(=O)OCc2c1cc1n(c2=O)Cc2c-1nc1ccccc1c2C=Nc1ccccc1N[C@@H]1c2cc3c(cc2[C@@H](c2cc(OC)c(O)c(OC)c2)[C@H]2C(=O)OC[C@@H]21)OCO3`: the growth inhibition in experiment [1] is 78.8% (active) and 86.8% (active); in experiment [2] it was 71.7% (active) and 80.9% (active); in experiment [3] it was 76.5% (active) and 84.7% (active); in experiment [4], 63% (inactive) and 82% (active); in experiment [5], 69.9% (inactive) and 85.9% (active); in experiment [6], 39.6% (inactive) and 85.8% (active).

With `COc1cccc(NC2=NCCO2)c1`, the growth inhibition in experiment [1] is -17.1% (inactive); in experiment [2] it was -1.2% (inactive); in experiment [3], -5.95% (inactive); in experiment [4] it was 3.8% (inactive); in experiment [5], -2.2% (inactive); in experiment [6], -12.2% (inactive).

`COc1ccc(CC2C3=C(CCCC3)CCN2C)cc1` (configuration not stated): the growth inhibition in experiment [1] is 45.2% (inactive); in experiment [2] it was 21.9% (inactive); in experiment [3], 28.6% (inactive); in experiment [4] it was 21.8% (inactive); in experiment [5] it was 17.6% (inactive); in experiment [6] it was -25.8% (inactive).

With `C[C@]12C=CC(=O)C=C1CC[C@@H]1[C@@H]2C(=O)C[C@]2(C)C(=O)CC[C@@H]12`, the growth inhibition in experiment [1] was -11.4% (inactive); in experiment [2] it was -19.1% (inactive); in experiment [3], 2.05% (inactive); in experiment [4], -1.85% (inactive); in experiment [5], -4.4% (inactive); in experiment [6], 4.95% (inactive).

For the compound `[CH3][Sb]([CH3])[S]C1OC(CO)C(O)C(O)C1O` (configuration not stated), the growth inhibition was -10.3% (inactive) in experiment [1]; 0.9% (inactive) in experiment [2]; 29.9% (inactive) in experiment [3]; -15.8% (inactive) in experiment [4]; 25.5% (inactive) in experiment [5]; -17.8% (inactive) in experiment [6].

For the compound `COC(=O)C(C)N(CCCl)P(=O)(N1CC1)N1CC1` (configuration not stated), the growth inhibition in experiment [1] is 5.4% (inactive); in experiment [2], 8.2% (inactive); in experiment [3], 11.4% (inactive); in experiment [4] it was 9.1% (inactive); in experiment [5], 4.35% (inactive); in experiment [6] it was 1.85% (inactive).

Consider `CC(C)(C)[Si](C)(C)OC(=O)CCCc1ccc(N(CCCl)CCCl)cc1`, for which the growth inhibition is 12.1% (inactive) in experiment [1]; -9.9% (inactive) in experiment [2]; -10.2% (inactive) in experiment [3]; 9.4% (inactive) in experiment [4]; -21.7% (inactive) in experiment [5]; -47.1% (inactive) in experiment [6].

In the case of `C1CC[N-]CC1.C1CC[N-]CC1.[Cl][Pd][Cl]`, the growth inhibition is 1.25% (inactive) in experiment [1]; 8.8% (inactive) in experiment [2]; 13% (inactive) in experiment [3]; -23.6% (inactive) in experiment [4]; 10.8% (inactive) in experiment [5]; 15.4% (inactive) in experiment [6].

With `CC(=O)CC(C)=O.CC(=O)CC(C)=O.CC(=O)CC(C)=O.[Co]`, the growth inhibition was -27.8% (inactive) and 13.9% (inactive) in experiment [1]; -50.8% (inactive) and -4.9% (inactive) in experiment [2]; -4.85% (inactive) and 26.6% (inactive) in experiment [3]; -20.4% (inactive) and -16.4% (inactive) in experiment [4]; -45% (inactive) and 23.6% (inactive) in experiment [5]; -10.2% (inactive) and 21.3% (inactive) in experiment [6].

With `CCCCN=C=S`, the growth inhibition is 45.7% (inactive) in experiment [1]; -11.7% (inactive) in experiment [2]; 21.8% (inactive) in experiment [3]; 5.15% (inactive) in experiment [4]; -3.8% (inactive) in experiment [5]; 19% (inactive) in experiment [6].

For `C/C=C/COC(=O)CO[N+](=O)[O-]`, the growth inhibition in experiment [1] is 2% (inactive); in experiment [2], -4.25% (inactive); in experiment [3] it was -5.3% (inactive); in experiment [4], -12.8% (inactive); in experiment [5], -0.5% (inactive); in experiment [6], -0.15% (inactive).

On to `CCCC(C)c1ccc(SOO)cc1.[Fe]` (configuration not stated), for which the growth inhibition in experiment [1] is 19.9% (inactive); in experiment [2], 4.05% (inactive); in experiment [3], -13.7% (inactive); in experiment [4], -17.5% (inactive); in experiment [5], 8.5% (inactive); in experiment [6], -6.6% (inactive).
